We go through 57 compounds from PubChem BioAssay AID651724 (National Center for Advancing Translational Sciences (NCATS), 2012).

Each structure is given as a SMILES string. Hit rate of the full screen: of about 340,000 compounds, about 1,700 (0.5%) were called active. About 2% were inconclusive and are not listed. The sample as a whole holds a higher share of actives than the screen did. A number with no mark means an inactive call. Rule as the data show it: active = activity change below about -65%; inconclusive = mostly about -30% to -63%; inactive = weaker than that.
% is scaled to controls: 0 for no effect and ±100 for the full control effect.

For this experiment, the system named is CtBP / adenovirus E1A interaction (AlphaScreen). The experiment is described as follows: qHTS Assay for Inhibitors of the CtBP/E1A Interaction. The conditions noted are these: AlphaScreen GST-E1A/His-CtBP binding, 1536-well; hits give low values. From the text: Carboxyl-terminal binding protein (CtBP) is a co-repressor for many transcription factors. […] Our studies have shown that CtBP is overexpressed in multiple human cancers, including lung, breast, and head and neck cancers. In particular, it is over-expressed in 50% of primary lung cancer and 90% of metastatic lesions. CtBP suppresses epithelial-specific genes as well as genes critical for apoptosis, providing the underlying molecular mechanism for its role in tumorigenesis. […] Based on the above data, we hypothesize that 1) CtBP suppresses the pro-apoptotic and epithelial genes, therefore overexpressed CtBP in human cancer cells increases EMT and cancer survival; 2) decreasing CtBP's function represents a targeted therapy for lung cancer and potentially multiple cancer types. As a co-repressor, CtBP binds to E1A and other transcription factors through a conserved peptide motif to carry out its action. Inhibiting this interaction using small molecules can potentially serve as effective cancer therapeutics.
To this end, we have developed a homogenous AlphaScreen assay targeting the CtBP/E1A interaction. We performed a large scale HTS of the Molecular Libraries Small Molecule Repository (MLSMR) to identify inhibitors of the CtBP/E1A interaction as potential anti-cancer therapeutics. Compounds identified can also be used as chemical probes to better understand the biological functions of CtBP.
NIH Chemical Genomics Center [NCGC]
NIH Molecular Libraries Probe Centers Network [MLPCN]
Assay Submitter (PI): Rui Zhao, University of Colorado Denver
The first step of the 5uL AlphaScreen assay is to dispense assay buffer (50 mM Tris, pH 8.0, 300 mM NaCl, 0.05% BSA, 0.02% Tween 20, 1 mM TCEP) into a Greiner 1536 white solid bottom microtiter plate (789175-F). Five microliters is added to Column 1, 4 uL is added to Column 2 and 3 uL is added to Columns 3 through 48. A 5X protein solution (125 nM GST-E1A protein + 125 nM His-tagged CtBP protein) is mixed and 1 uL is dispensed to Columns 3-48. Using a 1536 pintool, 23 nL of compound is transferred to the assay plate and the plate is incubated with a lid at 37 deg C in the dark for two hours. A solution of 5X AlphaScreen beads is mixed (50 ug/mL Glutathione linked donor beads + Nickel chelated acceptor beads) and 1 uL is dispensed to Columns 2-48. The assay plate is incubated for one hour, with a lid, at 37 deg C in the dark. The plate is read using a Perkin Elmer Envision using an AlphaScreen protocol.
(In qHTS, concentration-response curves come from the screen itself.)
On to `COC(=O)c1ccccc1N=NNc1ccc([N+](=O)[O-])cc1`, for which the activity change was -2.76%. Regarding `COc1ccc(Cc2nnc(SCC(=O)Nc3ccc(C)c(Cl)c3)[nH]c2=O)cc1`, the activity change is -19.5%.

Turning to `NC(=O)NC(CC(=O)NNC(=O)c1ccccn1)c1ccc(Cl)cc1` (configuration not stated), the activity change was -76% (active).

Turning to `CC(=O)Nc1cccc(-c2ccnc3c2CC(C)(C(=O)NCc2ccco2)O3)c1` (configuration not stated), the activity change is -10.5%. As to `CC(C)(C)Cc1c(C2CCCCC2)nc2ccc(Br)cn12`, the activity change was 10.7%. Regarding `Oc1ccc(-c2nc3ccccc3nc2-c2ccc(O)cc2O)c(O)c1`, the activity change is -12.2%.

Turning to `Cc1ccc(NC(=O)CSc2nn3c(=O)c(C)nnc3s2)cc1Cl`, the activity change was -85.4% (active). With `CC(C)c1c(C(=O)N/N=C/c2ccccc2C(=O)O)nnn1-c1nonc1N` the figure was 18.7%; with `O=C1c2ccccc2C(=O)N1CCCCCCN1C(=O)c2ccccc2C1=O`, 6.03%. With `CC1CCN(C(=O)CSc2nnc(-c3ccco3)n2N)CC1` the figure was 1.76%; with `CCc1nc2c(OCc3ccc(Cl)cc3Cl)cccn2c1N(C)C(=O)C(C)C`, -14.5%; with `O=C(CSc1nc2ccccc2o1)N1CCN(c2ccc(Cl)cc2)CC1`, -0.51%. For `CCCCCNC(=O)C(c1ccc(OC)cc1)n1c(=O)c(-c2ccccc2)nc2ccccc21` (configuration not stated), the activity change was 0%.

`Cc1cc(Cl)ccc1-c1nc(NCCN(C)C)nc2ccsc12`: the activity change was -3.67%. With `CCCCn1nnnc1C(c1cc2ccccc2o1)N(C)Cc1ccc(Cl)c(Cl)c1` (configuration not stated) the figure was 13.3%; with `O=C(N/N=C/c1ccccn1)C12CC3CC(CC(C3)C1)C2`, 1.59%; with `O=c1ccc2c(-c3ccccc3S(=O)(=O)O)c3ccc(O)c(O)c3oc-2c1O`, -78.5% (active).

Consider `CC(C)n1ncc2c(C(=O)N3CCN(Cc4cccs4)CC3)cc(C3CC3)nc21`, for which the activity change was -9.59%. Regarding `O=C(NCc1ccco1)c1cccn2c(=O)c3c4c(sc3nc12)CCCC4`, the activity change was -12.2%. Regarding `O=C1c2cccc3cccc(c23)C(=O)N1CCCCCc1n[nH]c(=S)o1`, the activity change is -82.2% (active). `O=C(CC(CC(=O)c1ccccc1)c1ccco1)c1ccccc1`: the activity change is 4.89%. For the compound `CN(C)CCNC(=O)c1ccc(-c2cn3c(-c4ccc(Oc5ccccc5)cc4)cnc3cn2)cc1`, the activity change was -7.14%. With `Cc1ccc(NC(=O)c2nc[nH]c2C(=O)N[C@@H](CCCCNC(=O)OC(C)(C)C)C(=O)OC(C)(C)C)cc1` the figure was -1.82%; with `CC(C)(C)OC(=O)NCCCCCNC(=O)c1nc[nH]c1C(=O)NCc1ccccc1`, 4.97%; with `Nc1cccc(-c2cncc(N3CCN(Cc4ccccn4)CC3)n2)c1`, 1.71%.

On to `COc1ccc(/C=N/Nc2ncnc3sc4c(c23)CCCC4)cc1O`, for which the activity change was -87.1% (active). With `COc1ccccc1N1CCN(/N=C/c2ccc(O)cc2O)CC1` the figure was -7.8%; with `Cc1nc2ccccc2nc1N/N=C/c1ccc(O)cc1O`, -92.6% (active); with `Cc1cc(F)ccc1S(=O)(=O)N1CCCOC1CNC(=O)C(=O)NCCC1=CCCCC1` (configuration not stated), 22.2%. With `COc1cc(C(=O)CCc2ccc3c(c2)OCO3)cc(OC)c1OC` the figure was 2.78%; with `COC(=O)[C@@]12C[C@@H](CC(=O)NCc3cccc(C(F)(F)F)c3)C(=O)N(Cc3ccco3)C1=CCC(C)(C)C2`, -3.58%; with `CC(=O)Nc1cccc(-c2ccnc3c2CC(C)(C(=O)NCc2ccccc2)O3)c1` (configuration not stated), 0.959%. With `Cc1ccc(NC(=O)C2CC(=O)N(c3ccc4c(c3)OCCO4)C2)cc1S(=O)(=O)N1CCCCCC1` (configuration not stated), the activity change was -5.1%. Consider `CCCCC(=O)NC(c1ccc(OC)c(OC)c1)c1ccc2cccnc2c1O` (configuration not stated), for which the activity change is -94.2% (active). With `CCOc1ccc(N2C(=O)CSC2=NC#N)cc1` the figure was -0.654%; with `O=C(NC1CCCCC1)C(c1cc2ccccc2o1)n1c(=O)c(-c2ccco2)nc2ccccc21` (configuration not stated), 6.62%; with `O=C(CSc1nnc(-c2ccncc2)o1)Nc1cccc(Cl)c1`, 6.8%.

Take `O=C(COc1ccccc1F)Nc1nc(-c2ccccn2)cs1`: the activity change is -89% (active). Regarding `COc1ccc(Cl)cc1-c1cc(C(=O)Nc2cc(OC)c(OC)c(OC)c2)[nH]n1`, the activity change is 4%. Turning to `COCCNC(=O)CSc1nc(N)c(NC(=O)c2ccco2)c(=O)[nH]1`, the activity change is 12.4%.

On to `CCOc1cccc(/C=N/N2C(=O)CSC2=S)c1O`, for which the activity change was -92.9% (active). With `CN(Cc1cn(Cc2ccc(C(F)(F)F)cc2)nn1)C1CN(Cc2cn(Cc3ccc(C(F)(F)F)cc3)nn2)S(=O)(=O)C1` (configuration not stated) the figure was 3.64%. With `CC(C)NC(=O)C1(C)CCCCCN1C(=O)c1ccc(-c2ccccc2)cc1` (configuration not stated), the activity change was -11.1%. For the compound `CCCCNC(=O)C[C@@H]1C[C@@]2(C(=O)OC)CC(C)(C)CC=C2N(Cc2ccco2)C1=O`, the activity change was 2.24%. With `COc1cccc(-n2c(SCC(=O)NC3CCCCC3)nc3n[nH]c(C)c3c2=N)c1` the figure was -66.5% (active). With `CCCC/C=C/c1cccc2nncn12` the figure was 2.58%.

As to `CC(=O)Nc1cc(-c2ccccc2N(C)C)cn2c(-c3ccc(F)c(Cl)c3)cnc12`, the activity change was -22.9%.

As to `Cc1nc2c(OCc3cccc(Cl)c3)cccn2c1N(C)CC1CC1`, the activity change is -6.06%. With `C#CCN(C[C@@H]1[C@@H](OC(=O)NC2CC2)[C@@H](OC(=O)NC2CC2)Cn2c(=O)ccc(=O)n21)S(=O)(=O)c1ccc(C)cc1` the figure was 3.71%; with `CCc1cc(=O)oc2c(C)c(OCC(=O)NCCN3CCOCC3)ccc12`, -6.07%. Consider `CCOC(=O)N1CCN(C(=O)C[C@@H]2C[C@@]3(C(=O)OC)CCCCC=C3N(CCC3=CCCCC3)C2=O)CC1`, for which the activity change was -2.03%. With `Cc1ccc(Nc2cc(C)nc3c(C)ccc([N+](=O)[O-])c23)cc1` the figure was -66.7% (active); with `COc1cccc(/C=N/NC(=O)c2[nH]nc3c2CCc2ccccc2-3)c1O`, -67.1% (active); with `C[C@H]1CN([C@@H](C)CO)S(=O)(=O)c2ccc(Br)cc2O[C@H]1CN(C)C(=O)c1cnccn1`, 0.784%. With `COc1cccc(C(NC(C)=O)c2nc(-c3cnc4ccccc4c3)cs2)c1` (configuration not stated) the figure was -20.3%; with `CCOC(=O)c1cc(-c2sc(NC(=O)c3ccccc3)nc2C)n(Cc2ccccc2)n1`, 0.44%; with `COc1ccccc1CNc1nc(Nc2ccccc2Cl)c2sccc2n1`, -5.37%.
